The campaign covered roughly 220,000 compounds. About 8,200 (3.7%) were called active.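 How the source made its calls: active means compounds that reduced the stress-induced luciferase reporter signal by more than about 70% of percent inhibition (limit read from the data); inactive means the rest.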 Shown is part of a subset that was picked to be rich in actives.
Test: blockers of ER-stress CHOP reporter expression – cell-based, unfolded protein response, luciferase reporter, primary screen (AID 2732);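 further: 0% = tunicamycin plus vehicle and 100% = wells without tunicamycin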
Conditions: CHO-K1 CHOP-promoter luciferase, tunicamycin-induced, 15-18 h; at 10 µM; hits give high values

SMILES | inhibition
CCCCCCn1c(CN2CCCC(C)C2)nc2c1c(=O)n(C)c(=O)n2C (stereo not given) | 97.9% (active)
CCN(CC(=O)Nc1cccc(S(N)(=O)=O)c1)Cc1nc2ccccc2c(=O)[nH]1 | -6.72% (inactive)
COC(=O)c1scc(S(=O)(=O)C(C)(C)C)c1-n1cccc1 | 6.86% (inactive)
CC1=CC(C)(C)NC(=S)N1NC(=O)c1ccccc1Cl | -2.87% (inactive)
Cc1ccc(C(=O)N/C(=C\c2ccco2)C(=O)NC2CCS(=O)(=O)C2)cc1 (stereo not given) | 10.1% (inactive)
CCOC(=O)c1c(C)[nH]c2c1-c1ccccc1C(=O)C2=O | 108% (active)
CC(N=Cc1nc(-c2ccccc2)oc1O)c1ccccc1 (stereo not given) | 28.4% (inactive)
COc1cc(C(=O)OC(C)C(=O)NCC2CCCCC2)cc(NC(=O)c2ccco2)c1OC (stereo not given) | 101% (active)
Cc1nc(C(=O)Nc2ccc(Cl)cc2)sc1C1(C)CC(c2ccccc2)=NO1 (stereo not given) | 19.7% (inactive)
CCN1/C(=C/C(=S)Nc2ccccc2)Sc2ccccc21 | -10.3% (inactive)
Cc1ccc(S(=O)(=O)/N=C(/NC(=S)Nc2c(C)n(C)n(-c3ccccc3)c2=O)c2ccccc2)cc1 | 5.21% (inactive)
COc1ccc2oc(=O)c(C(=O)N3CCN(c4ccccc4F)CC3)cc2c1 | 25.2% (inactive)
O=C(CCn1nnc2ccccc2c1=O)N[C@@H](Cc1c[nH]c2ccccc12)C(=O)O | 5.85% (inactive)
O=c1c2ccccc2c(-c2ccc(F)cc2)nn1-c1ccc(C(F)(F)F)cc1 | 75.1% (active)
CSc1nnnn1-c1c(C)cc(C)cc1C | 3.56% (inactive)
Cn1c(Cc2cccc3ccccc23)nnc1SCC(=O)N1CCN(c2cccc(Cl)c2)CC1 | 78.6% (active)
O=C(Nc1ccc(Br)cn1)C1CCN(S(=O)(=O)c2cccs2)CC1 | 42.9% (inactive)
CCc1cc(C(=O)OC)c(NC(=O)CC2Sc3ccc(C(F)(F)F)cc3NC2=O)s1 (stereo not given) | 72.2% (active)
O=C(Nc1cccnc1)c1cc([N+](=O)[O-])ccc1Cl | -9.19% (inactive)
O=C(COc1ccc(Cl)cc1)N1CCN(S(=O)(=O)c2ccc(Cl)cc2)CC1 | 42.3% (inactive)
COc1cc(C(=O)N[C@@H](C)C(=O)NCc2ccco2)cc(OC)c1OC | 0.36% (inactive)
C[C@H](NC(=O)c1nc[nH]c1C(=O)N[C@@H](C)C(=O)OC(C)(C)C)C(=O)OC(C)(C)C | 1.44% (inactive)
Cc1cc(NC(=O)CCC(=O)N(c2cccc(F)c2)C(C(=O)NC2CCCC2)c2ccncc2)no1 (stereo not given) | -6.58% (inactive)
CCc1c(C)sc(NC(=O)c2ccc(Br)o2)c1C(=O)OC | 88.9% (active)

SMILES | inhibition
Cc1ccc(NC(=O)C/C(N)=N/O)cc1Cl | 1.88% (inactive)
COc1ccc(NC(=O)c2cn(-c3ccccc3)nc2SC)cc1 | 14.6% (inactive)
CCCSc1ncccc1C(=O)O | -2.65% (inactive)
O=C(c1ccc(Cl)cc1)c1cnc(Nc2ccccc2)s1 | 70.1% (active)
O=C(Nc1nccs1)C1CCN(S(=O)(=O)c2ccc(Cl)c(C(F)(F)F)c2)CC1 | 70.1% (active)
COc1ccccc1Nc1nc(N)nc(CSC(=S)N2CCOCC2)n1 | 9% (inactive)
CC(=O)NCc1ccc(S(=O)(=O)NC2CCN(Cc3ccccc3)CC2)cc1 | -10.7% (inactive)
CC(=O)N1CCN(CC(=O)Nc2ccc(SC(F)F)cc2)CC1 | 16.9% (inactive)
C=CCSc1nnc(NC(=O)c2ccc(NC(C)=O)cc2)s1 | 6.97% (inactive)
CC#CC[N+](C)(C)CCCCCC | -9.84% (inactive)
CC(C)c1c(O)nc(SCCOc2ccc(Cl)cc2)[nH]c1=O | 4.19% (inactive)
N#C/C(=C/c1ccc(-c2ccccc2[N+](=O)[O-])o1)C(=O)NCCN1CCCCC1 | 22.9% (inactive)
Clc1cccc(-c2nc(NCC3CCCO3)c3ccccc3n2)c1 (stereo not given) | 14.2% (inactive)
COc1cc(SC)ccc1C(=O)Nc1cc(C)ccn1 | 37.2% (inactive)
Nc1nnnn1/N=C/c1cc([N+](=O)[O-])ccc1O | 6.19% (inactive)
Cc1nc(C(=O)N2CCCC(C(=O)c3ccc(Cl)cc3)C2)cs1 (stereo not given) | -9.72% (inactive)
Cc1noc(C)c1/C=N/Nc1ccc2ccccc2n1 | 16.5% (inactive)
C/C(=N\Nc1cccc(C(=O)O)c1)c1ccc2c(c1)Nc1ccccc1S2 | -2.01% (inactive)
O=c1c2ccccc2nc2n1C1(CCCCC1)Cc1ccccc1-2 | -15.6% (inactive)
CCCCNC(=O)CCn1c(=O)c2ccccc2n(Cc2cc(C)ccc2C)c1=O | 86.5% (active)
Cn1nc(C(F)(F)F)c(C(=O)Nc2cccc(C(F)(F)F)c2)c1SCc1ccc(Cl)cc1 | 80.9% (active)
O=C(CSc1nnc(-c2ccccn2)n1-c1ccccc1)Nc1ccc2c(c1)OCO2 | 14.5% (inactive)
Cc1ccc(C(=O)c2c(NC(=O)c3ccncc3)sc3c2CCCC3)cc1 | 73.2% (active)
Nc1nnn(CC(=O)N/N=C/c2ccccc2)n1 | 9.73% (inactive)

SMILES | inhibition
O=C(Nc1ccc2c(c1)C(=O)OC2)Nc1cccc2ccccc12 | 90.2% (active)
CCCOc1cc(C)c(S(=O)(=O)n2nnc3ccccc32)cc1C | -25.8% (inactive)
CC(C)COC(=O)n1c(=O)oc2ccc(S(=O)(=O)N3CCCCC3)cc21 | 11.3% (inactive)
COCCOC(=O)C1=C(C)NC(=O)CC1c1cc2c(cc1Br)OCO2 (stereo not given) | -14.4% (inactive)
O=[N+]([O-])c1cccc2ncccc12 | 15.2% (inactive)
CCC(=O)c1ccc(OCC(O)CN2CC(C)OC(C)C2)cc1 (stereo not given) | -8.55% (inactive)
CCOc1ccccc1C1CC(c2cccc(NS(C)(=O)=O)c2)=NN1C(=O)c1ccccc1 (stereo not given) | -2.91% (inactive)
COc1ccc(CCNC(=O)C(=O)NCC2CCNCC2)cc1OC | -6.48% (inactive)
O=C(N/N=C/c1ccccn1)c1ccc(S(=O)(=O)N2CCCCCC2)cc1 | -0.54% (inactive)
O=C(NNc1cc(Cl)cc(Cl)c1)c1c(F)cccc1Cl | 30.1% (inactive)
CCOC(=O)c1sc2nc(SC)nc(-c3ccccc3)c2c1N | -31.5% (inactive)
Fc1ccccc1/C=C1\CCCC2=C1Nc1ncnn1C2c1ccccc1F (stereo not given) | 108% (active)
CCOc1ccccc1C1C(C(=O)OC)=CN(C)C=C1C(=O)OC | 2.4% (inactive)
O=C(O)CSCC(=O)Nc1cccc(C(F)(F)F)c1 | -3.97% (inactive)
Cc1cc(C)c2[nH]c(=O)c(C(c3nnnn3Cc3ccc4c(c3)OCO4)N3CCCC3)cc2c1 (stereo not given) | -5.25% (inactive)
NNC(=O)COc1ccc(C2SCCS2)cc1 | 18.6% (inactive)
O=C(c1c(Cl)cccc1Cl)N1CCN(c2cccc3[nH]ccc23)CC1 | 12.1% (inactive)
COC(=O)[C@H](CC(C)C)NC(=O)N1CCCCC1C (stereo not given in full) | 16.1% (inactive)
CN(C)CCOc1ccc(Cl)cc1C(C)(C)C | -2.87% (inactive)
O=c1c(-c2ccccc2)coc2c(CN3CCOCC3)c(O)ccc12 | -10.6% (inactive)
Cc1ccsc1/C=N/NC(=O)Cc1cc(=O)[nH][nH]1 | 10.3% (inactive)
O=C(Cc1ccc(Cl)c(Cl)c1)Nc1ccc(SC(F)F)cc1 | 88% (active)
CC(=O)Nc1ccc(CC#N)cc1 | 18.1% (inactive)
Cc1ccc(-c2nn(-c3ccccc3)cc2C(=O)Nc2cccc(S(=O)(=O)N3CCOCC3)c2)cc1 | 40% (inactive)

SMILES | inhibition
COc1cccc(-c2nnc(NC(=O)c3ccc(S(=O)(=O)N(CC(C)C)CC(C)C)cc3)o2)c1 | 108% (active)
COCCn1nnnc1C(c1ccccc1Cl)N1CCN(c2ccccc2OC)CC1 (stereo not given) | 81.6% (active)
CC(=O)c1ccc2c(c1)OCCOCCOc1ccc(C(C)=O)cc1OCCOCCO2 | 1.66% (inactive)
Cc1nnc(C)c2c(C)n(N)c(C)c12 | 13.9% (inactive)
CNC(=O)C(NC(=O)c1ccccc1)=C(C)C | 1.37% (inactive)
COc1ccccc1OCC(=O)O/N=C(\N)c1ccccn1 | -9.1% (inactive)
O=C(Nc1ccccc1N1CCCCC1)c1ccc2nccnc2c1 | 79% (active)
Cc1[nH]n(-c2ccccc2)c(=O)c1N=Nc1ccccc1C(=O)N1CCCCC1 | 59.1% (inactive)
Cc1ccc(OCC(=O)N/N=C\c2ccco2)c(C)c1 | 12.7% (inactive)
CC(C)(C)NC(=O)/C(=C/c1cccnc1)NC(=O)c1ccco1 | 12.6% (inactive)
O=c1c2c3c(sc2n(CCN2CCCC2)c(=O)n1Cc1ccccc1)CCCCC3 | 44.2% (inactive)
O=C(NCc1ccc2c(c1)OCO2)c1sccc1Br | 8.42% (inactive)
COc1cc(/C=N/Nc2nc3ccccc3s2)ccc1O | 3.98% (inactive)
CCCCCCCN=C(C)c1ccccc1O | -7.28% (inactive)
CCOC(=O)Cc1cc(=O)[nH]c(/N=C(\N)Nc2ccc(OC)cc2)n1 | -6.01% (inactive)
O=C(NCc1ccccc1)c1ccc(CNc2c(N3CCCC3)c(=O)c2=O)cc1 | 3.8% (inactive)
Cc1cc(-n2cnc(-c3cn(C)nc3C)n2)no1 | -11.3% (inactive)
CCc1c(C)sc(NC(=O)/C=C/c2ccc3c(c2)OCO3)c1C(=O)OC | 1.72% (inactive)
CCOc1ccc2nc(Cl)c(C3CC(c4ccccc4)=NN3C(=O)c3cccs3)cc2c1 (stereo not given) | 90.5% (active)
CSc1nnc(SCc2nc3sc(C(=O)O)c(C)c3c(=O)[nH]2)s1 | 3.13% (inactive)
O=C(NCCN1CCOCC1)c1ccc2c(c1)N(Cc1ccc(Cl)cc1)CCS2 | 15% (inactive)
O=S(=O)(Cc1noc(-c2ccc(OC(F)(F)F)cc2)n1)c1ccc(F)cc1 | -5.94% (inactive)
COc1ccccc1N1CCN(C(=O)CSc2ncnc3c2cnn3-c2ccc(C)c(C)c2)CC1 | -4.74% (inactive)

— PubChem BioAssay AID2732 (Emory University Molecular Libraries Screening Center, 2010)
